High-throughput results deposited in PubChem BioAssay by ICCB-Longwood Screening Facility, Harvard Medical School.
This is one part of a sample in which hits are shown more often than they occur.
Sa growth 42C = inhibitors of Staphylococcus aureus growth at 42 °C | S. aureus RN4220 growth, OD600, 20 h; stronger effect = lower value | relative growth, % (no concentration beside the values) | 170,000 compounds, 0.53% hits | AID 720641;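 active = relative growth at most 50% at the other temperature and 20+ points below 30 °C, or under 10% at both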
Sa helicase inh = S. aureus DNA helicase inhibition. purified S. aureus helicase, fluorescence unwinding assay. inhibition, % (test concentration not listed). 120,000 compounds, 0.05% hits; in the data active = inhibition above about 25%, passing the limit was not always enough;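 also: 0% = mean of negative control wells and 100% = mean of positive control wells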
* hit, by the source's call; . = no result given.

SMILES	Sa growth 42C	Sa helicase inh
CN(C=C1C(=O)NC(=O)NC1=O)Cc1ccc(Cl)c(Cl)c1	94	-17
CC(C)Cn1cnc2c(c(-c3ccccc3)c(-c3ccccc3)n2Cc2ccco2)c1=N	48*	0
O=C(NNC(=O)c1ccc(Br)cc1)NC1CCCCC1	86	-7
CC(C)C(=O)Nc1cccc2nsnc12	1.2*	-2
c1cncc(-c2nc(NCCSCc3ccco3)c3ccccc3n2)c1	5.9*	-8
CCCCNc1ccc(C(F)(F)F)cc1N	77	7
O=C(NCc1ccco1)c1ccc2c(c1)NC(=O)C1CCCN21 (stereo not drawn)	103	11
O=C(Cc1ccc(F)cc1)N1CCC(c2nc3c(nnn3Cc3ccc(Cl)cc3)c(=O)[nH]2)CC1	6.4*	.
COc1ccc(OC)c(N=C2SCS2)c1	101	.
CC1(C)SC(c2ccc(C3NC(C(=O)O)C(C)(C)S3)cc2)NC1C(=O)O (stereo not drawn)	92	18
CNC(=O)c1sc(NCC(C)C)nc1C	106	3
CCCNc1ccccc1N	6.7*	3
Cc1ccc2onc(CNC(=O)N3CCN(C)CC3)c2c1	111	-19
COC(=O)c1sc2nc(-c3ccccc3)cc(-c3ccccc3)c2c1N	99	-12
Cc1cc(OCCCCCn2ccnc2)cc(C)c1Cl	-0.9*	31
CCCc1cc(=O)[nH]c(Nc2ccccc2)n1	110	9
CCCc1nc2c3ccccc3nc(=S)n2[nH]1	1.7*	-18
C=CCN(CC=C)S(=O)(=O)c1ccc(C(=O)Nc2nnc(-c3ccc(OC)cc3)o2)cc1	89	18
O=S(=O)(c1ccccc1)c1nc(-c2ccc(F)cc2)oc1NCc1ccccc1	121	.
COc1nncc(-c2cnnc(SC)n2)n1	0.1*	8
N[C@@H](C(=O)N[C@@H]1C(=O)N2C(C(=O)O)=C(CSc3cn[nH]n3)CS[C@H]12)c1ccc(O)cc1 (tested in a mixture with another compound)	27*	.
O=C1OC2(CCCC2)OC(=O)C1=Cc1ccc(OCc2ccccc2)cc1	84	2
O=C(O)CCCN1C(=O)c2ccccc2S1(=O)=O	90	7
O=C1CSc2ccc(C(=O)NCCSCc3ccco3)cc2N1	128	2
S=c1nc2ccccc2c2nc(COc3ccccc3Br)[nH]n12	0.6*	-13
SMILES	Sa growth 42C	Sa helicase inh
Cc1c2oc3c(C)ccc(C(=O)N[C@@H]4C(=O)N[C@H](C(C)C)C(=O)N5CCC[C@H]5C(=O)N(C)CC(=O)N(C)[C@@H](C(C)C)C(=O)O[C@@H]4C)c3nc-2c(C(=O)N[C@@H]2C(=O)N[C@H](C(C)C)C(=O)N3CCC[C@H]3C(=O)N(C)CC(=O)N(C)[C@@H](C(C)C)C(=O)O[C@@H]2C)c(N)c1=O	-0.6*	.
CCCCN1COc2c(cc(Cl)c3cccnc23)C1	1.0*	8
NC(=O)/C=C/C(=O)Nc1ccccc1Cl	21	.
Cc1ccccc1CS(=O)(=O)c1ncc(Cl)c(C(=O)Nc2nnc(C(C)C)s2)n1	5.7*	.
COc1nc(OC)nc(N2CCN(c3cc(C)ccc3C)CC2)n1	92	7
Cc1ccc(N2CC(C(=O)O)CC2=O)cc1C (stereo not drawn)	107	11
Cc1cc(N)n(N)c(=O)c1	82	13
CCC1OC(=O)[C@H](C)C(=O)[C@H](C)[C@@H](OC2O[C@H](C)C[C@H](N(C)C)[C@H]2O)[C@](C)(OC)C[C@@H](C)C(=O)[C@H](C)[C@H]2N(CCCCn3cnc(-c4cccnc4)c3)C(=O)OC12C (stereo partly drawn)	-1.0*	.
Cc1ccc(CNC(=O)Cn2sc3nc(C)cc(C)c3c2=O)cc1	87	13
O=C(NCc1ccccc1)C(=S)NC1CCCC1	103	22
Cc1ccc2cccc(OC(=O)c3ccc(Br)o3)c2n1	0.3*	-23
CS(=O)(=O)c1sc(C#N)c2c1C(=O)CCC2	0.4*	4
CO/N=C(\C(=O)N[C@@H]1C(=O)N2C(C(=O)[O-])=C(C[N+]3(C)CCCC3)CS[C@H]12)c1csc(N)n1	-0.5*	.
Cc1ccc(S(=O)(=O)CCC(=O)OCN2C(=O)c3ccccc3C2=O)cc1	90	-5
NCc1ccc(OC(F)F)cc1	97	5
C[n+]1ccc(/C=C/c2ccccc2O)c2ccccc21	43	50*
Cc1oc2c(c1C(=O)N1CCC(C)CC1)C(=O)c1ccccc1C2=O	49	11
COc1ccccc1NC(=S)N/N=C1/C=C(C)CC1	102	-8
O=S(=O)(c1ccccc1)N1CCCN(c2nccc(C(F)(F)F)n2)CC1	94	.
Cc1cccc(NC(=O)c2c(NC(=O)C(F)(F)F)sc3c2CCCCC3)c1	35	.
O=C1CSC(=S)N1c1cccc(C(F)(F)F)c1	.	-2
CCN1/C(=C/c2sc3ccccc3[n+]2CCO)Sc2ccccc21	28	44*
CC1(C(=O)NC2CCCCC2)CCC(=O)N1CCc1ccccc1 (stereo not drawn)	102	1
Cc1ccc(SCCC(=O)O)cc1C	110	-13
CCc1nnc(SCC(=O)Nc2ccccc2C(F)(F)F)c2cc3occc3n12	98	-23
SMILES	Sa growth 42C	Sa helicase inh
CCn1c2ccc(Cl)cc2c2cc(Cl)ccc21	108	.
CC(C)CSc1nc2sccc2c(=O)n1-c1ccccc1	98	4
COCCn1c(N)c(C(=O)NCc2ccccc2)c2nc3ccccc3nc21	110	10
CCn1c(O)c(N=NS(=O)(=O)c2ccc(C)cc2)c2cc(Cl)ccc21	0.8*	13
COC(=O)c1ccc(-n2c(C)ccc2C)cc1	106	1
O=C(Nc1cccc(C(F)(F)F)c1)c1ccc2snnc2c1	99	.
O=C(c1cc2ccc3cccnc3c2[nH]1)N1CCN(Cc2ccccc2)CC1	79	-19
COc1cccc(Cn2nnc3c(=O)[nH]c(C4CCCN(C(=O)c5ccc(C)cc5)C4)nc32)c1 (stereo not drawn)	79	.
NC(=O)COc1cccc2cccnc12	107	4
COc1cccc(NC(=O)CSc2nc3ccsc3c(=O)n2Cc2ccccc2Cl)c1	87	.
CCCCC(=O)Nc1nnc(-c2ccc(Cl)cc2)o1	-0.3*	21
Fc1ccc(Nc2nc3ccccc3nc2Nc2ccc(F)cc2)cc1	-0.4*	6
CCOC(=O)COC1=C(c2ccccc2)C(=O)c2ccccc2C1=O	5.9*	14
CCCCNC(=O)N1CCCCC1	89	0
CCc1cc2c(cc(C(=O)OC)n2Cc2cccc(OC)c2)s1	88	-1
CC(C)S(=O)(=O)c1oc(-c2cccs2)nc1S(=O)(=O)c1ccc(F)cc1	85	.
Cc1nccn1CC(=O)N1c2ccccc2Sc2ccccc21	-0.3*	6
CC(C)c1ccc(OC(=O)c2cc(-c3ccc4c(c3)OCCO4)on2)cc1	83	.
Cc1noc(C)c1CON=c1c(C)nc2ccccc2nc1C	89	-1
Cc1ccc2[nH]cc(C(=O)N3CCCCC3)c(=O)c2c1	88	2
O=C(O)C1CCC(=O)N1C(=O)/C=C/c1ccccc1 (stereo not drawn)	98	7
CC[C@@H]1OC(=O)C[C@@H](O)[C@H](C)[C@@H](O[C@@H]2O[C@H](C)[C@@H](O)[C@H](N(C)C)[C@H]2O)[C@@H](CCN2C[C@H](C)C[C@H](C)C2)C[C@@H](C)C(=O)/C=C/C(C)=C\[C@@H]1CO[C@@H]1O[C@H](C)[C@@H](O)[C@@H](OC)[C@H]1OC	0.5*	.
Nc1cc(C(F)(F)F)ccc1-n1cncn1	97	-8
CCOC(=O)CC(=N)N	84	63*
O=C(COc1ccc(-c2nnco2)cc1)N(CCc1ccccc1)Cc1ccccc1	108	11
C(=Nc1nc2ccccc2nc1N1CCCC1)N1CCOCC1	93	-2
N#Cc1cc(-c2ccc(Cl)cc2)no1	103	7
O=C1N=C(c2ccccc2)S/C1=C\c1ccc2c(c1)OCO2	85	15
N#CCCN/N=C/c1ccc(-c2ccc(SC(F)F)cc2)o1	48*	-11
Cc1cc(NC(=O)COC(=O)c2cc(-c3ccco3)nc3ccccc23)n(-c2ccccc2)n1	123	-3
